# The list is not random: actives were taken first. Their share in the collection is about 3.5%.
# FBW7 act: human FBW7 E3 ligase activation, primary screen; Q969H0; normalized activity (activation), % at 26.1 µM; AlphaScreen FBW7–phospho-cyclin E peptide binding, activator screen; 650,000 compounds, 0.13% hits; in the data active means normalized activity above about 1.9%;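 further: purified mutant Fbw7 with reduced substrate affinity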
# TEAD-YAP inh: TEAD-YAP interaction inhibition. HEK-TIYL cells, TEAD-Gal4/YAP UAS-luciferase luminescence. inhibition, % at 9.12 µM. 640,000 compounds, 1.4% hits; in the data active means inhibition above about 32%
# MITF inh: blocks human microphthalmia-associated transcription factor | AID 1259374 | 650,000 compounds, 0.91% hits | inhibition, % at 2.6 µM | AlphaScreen MITF homodimerization, bead proximity signal | O75030; in the data active means inhibition above about 50%
# Target sequence (O75030 whole entry, looked up): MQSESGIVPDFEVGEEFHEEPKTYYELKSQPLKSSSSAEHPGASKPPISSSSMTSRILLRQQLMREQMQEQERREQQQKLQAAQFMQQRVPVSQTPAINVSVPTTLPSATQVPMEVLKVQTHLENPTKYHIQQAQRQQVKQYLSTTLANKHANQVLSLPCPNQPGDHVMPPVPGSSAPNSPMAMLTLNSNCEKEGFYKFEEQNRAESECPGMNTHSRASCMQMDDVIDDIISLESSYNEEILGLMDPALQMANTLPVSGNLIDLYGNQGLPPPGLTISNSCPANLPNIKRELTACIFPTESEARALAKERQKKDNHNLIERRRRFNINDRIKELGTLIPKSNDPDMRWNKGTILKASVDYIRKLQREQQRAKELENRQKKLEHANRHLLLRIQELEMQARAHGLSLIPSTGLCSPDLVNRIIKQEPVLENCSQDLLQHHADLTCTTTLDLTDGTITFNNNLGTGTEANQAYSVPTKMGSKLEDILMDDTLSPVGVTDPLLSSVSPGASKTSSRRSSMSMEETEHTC
# GPR151 ag: human GPR151 activation. AID 1508602. Q8TDV0. 650,000 compounds, 1% hits. PathHunter beta-arrestin GPR151 cells, luminescence. activation, % at 11.2 µM; in the data active means activation above about 4.9%
# A number is an active result; - = inactive.
SMILES,FBW7 act,TEAD-YAP inh,MITF inh,GPR151 ag
COCC(C)n1c(-c2cccs2)csc1=Nc1ccc(F)cc1 (stereo not drawn),-,-,-,-
Cc1nc(NC(=O)CSc2ncccc2-c2nc3ccccc3[nH]2)sc1C,-,73,-,-
COc1cccc(/C=N/NC(=O)CNc2ccc(F)cc2)c1,-,-,-,-
CCOc1ccc(N(CC(=O)N2CCOCC2)S(C)(=O)=O)cc1,2.1,-,-,-
CCOC(=O)c1c(C)oc2ccc(NS(=O)(=O)c3ccc(OC)cc3)cc12,-,42,-,-
O=C(Nc1ccc2c(c1)OCCO2)c1cc(Br)cc(Br)c1I,-,47,-,-
CCCNc1ccnc2c(-c3cccc(N(C)C)c3)cnn12,-,32,-,-
COc1ccc(C2/C(=C(\O)c3ccccc3)C(=O)C(=O)N2c2cc(C(C)(C)C)on2)cc1OC (stereo not drawn),-,-,-,-
COc1ccc(C2C(C#N)=C(NC(=O)c3ccccc3OC)Oc3c2ccc2ccccc32)cc1OC (stereo not drawn),-,-,-,-
CC1CN(CC(=O)NCc2nc3ccccc3c(=O)[nH]2)Cc2ccccc2O1 (stereo not drawn),-,-,-,-
CCOC(=O)c1ccc(NC(=O)CC2S/C(=N/N=C3\CSC(=O)N3)NC2=O)cc1 (stereo not drawn),-,-,-,-
c1ccc(OCCNc2ncnc3nc(N4CCN(c5ccccn5)CC4)[nH]c23)cc1,-,-,-,-
CCn1c(SCC(N)=O)nc2ccc(I)cc2c1=O,-,-,-,-
COc1ccc(-c2c[n+](CC(=O)c3ccc(Cl)cc3)c3n2CCCCC3)cc1,-,-,-,-
CCc1nn(C(CC)C(=O)NC2CCCC2)c(=O)c2cc3occc3n12 (stereo not drawn),-,-,-,-
COc1ccc2c(c1)C(=NNC(N)=S)c1cc(OC)ccc1-2,-,50,-,-
Cc1ccoc1C(=O)N1CCC(Oc2ccc(C(=O)NCCc3ccccc3)cc2)CC1,-,82.9,-,-
CCCC1(CCC)NC(=S)N(c2ccc(C)c(C)c2)N1,-,-,-,-
COc1ccc(C(Nc2cc(C)ccn2)c2ccc3cccnc3c2O)cc1OC (stereo not drawn),-,61.3,-,-
O=C(Nc1cc(=O)[nH]c(=O)[nH]1)c1cc(Cl)ccc1Cl,-,51.8,-,-
CCOC(=O)C1CCCN(c2cc(Nc3ccc4c(c3)OCCO4)c3c4c(onc24)-c2ccccc2C3=O)C1 (stereo not drawn),-,38,-,-
O=C(Nc1ccc2oc(-c3cccc4c(Br)cccc34)nc2c1)c1cc([N+](=O)[O-])ccc1Cl,-,-,-,-
COc1ccc(CCN(Cc2cccnc2)C(=S)Nc2ccc(C)c(C)c2)cc1OC,-,-,-,-
COc1cc(C(=O)Nc2sc3c(c2C#N)CCC3)cc(OC)c1OC,-,41,-,-
O=C(O)CCCCN1C(=O)CSC1=S,-,38,-,-
SMILES,FBW7 act,TEAD-YAP inh,MITF inh,GPR151 ag
COc1cccc(C(=O)CC(=O)C(=O)Nc2ccccc2Br)c1,-,-,-,-
O=[N+]([O-])c1c(N2CCCC2)cc(Cl)c2nonc12,-,33,-,-
COC(=O)N/N=C\c1c(C)nn(-c2ccccc2)c1Cl,-,-,-,-
Cc1[nH]n(-c2ccccc2)c(=O)c1/C=N/Nc1nncc(-c2ccccc2)n1,-,42,-,-
c1csc(CNc2ccc(-c3nc4ccccc4s3)cc2)c1,-,86,-,-
COCCNC(=O)/C(C#N)=C/c1cc(C)n(-c2ccccc2)c1C,-,65,-,-
Cc1onc(-c2ccccc2Cl)c1C(=O)Nc1ccccc1C(=O)Nc1ccccc1,-,33,-,-
COc1ccccc1N1CCN(Cc2cc(Cl)c(O)c3ncccc23)CC1,-,82,74,-
COc1ccc(OC)c(/C=N/NC(=O)C(=O)NCc2ccccc2)c1,-,-,-,-
CCN(CC(=O)Nc1nc2c(s1)C(=O)CC(C)(C)C2)c1ccccc1,-,-,-,-
Cc1cc(C(=O)N2CCc3ccccc32)no1,-,-,-,-
CC1CCN(C(=O)CSc2ncccc2-c2nc3ccccc3[nH]2)CC1,-,49,-,-
COc1ccccc1C(NC(=O)c1cnccn1)c1nccn1C (stereo not drawn),-,-,-,-
O=C(O)c1ccc(N2C(=O)c3ccc(Oc4ccc([N+](=O)[O-])cc4)cc3C2=O)cc1[N+](=O)[O-],2.5,-,-,-
CN(C)c1ccc(/C=C2/SC(=S)N(NC(=O)c3ccc([N+](=O)[O-])cc3)C2=O)cc1,-,-,-,-
COCCn1c(C)cc(C(=O)CSc2nnc(-c3ccc(OC(F)F)cc3)o2)c1C,-,-,-,-
COc1cc(C2C(C#N)=C(N)Oc3c2ccc2ccccc32)ccc1O (stereo not drawn),-,58,-,-
CCOc1cc(/C=C2\N=C(c3ccc(C)cc3)OC2=O)ccc1OCc1ccccc1Cl,-,-,-,-
COc1cccc(-c2nnc3sc(CN4CCCCC4)cn23)c1,-,48.5,-,-
CCN(CC)C(=O)C1CCCN(c2ccc([N+](=O)[O-])cc2[N+](=O)[O-])C1 (stereo not drawn),-,-,-,-
COC(=O)c1sc(NC(=O)c2ccc3c(c2)OCO3)c(C(N)=O)c1C,-,-,-,-
CCOc1ccc(OCc2cccc(C(=O)OC)c2)cc1,-,85.1,-,-
CCOc1ccc(CN2CCN(C(=O)c3c(OC)cccc3OC)CC2)cc1,-,-,-,-
Cc1ccc2cc3c(nc2c1C)OC(C)C(=O)N(Cc1cccnc1)C3 (stereo not drawn),-,33.7,-,-
N=C1C(c2nc3ccccc3s2)=C(O)CN1c1cccc(C(=O)O)c1,-,-,-,-
SMILES,FBW7 act,TEAD-YAP inh,MITF inh,GPR151 ag
Cc1cc(C(=O)CSc2nnc3ccccn23)c(C)n1Cc1ccccc1,-,64,-,-
COc1ccccc1/C=C/C=N\NC(=O)CCn1cnc2ccccc21,-,53,-,-
O=C(Cc1cn(-c2ccc(N3CCC(N4CCOCC4)CC3)nn2)c2ccccc12)NCCOc1ccccc1,-,-,-,-
O=C(N/N=C/c1ccccc1)C(=O)Nc1ccccc1OC(F)(F)C(F)F,-,-,-,-
CN1CCN(c2ccc([N+](=O)[O-])cc2C(=O)c2ccc(Cl)cc2)CC1,-,41,-,-
O=C(CN1CCN(Cc2ccccc2)CC1)Nc1ccccc1,-,-,-,-
Cc1nc(C(=O)N2CCCC(c3nc(-c4ccncc4)ncc3-c3ccccc3)C2)cs1 (stereo not drawn),-,53.6,-,-
COc1ccc(OCC2c3cc(OC)c(OC)cc3CCN2C(=O)/C=C/c2cc(OC)c(OC)c(OC)c2)cc1 (stereo not drawn),-,-,-,-
CC(=O)Nc1cccc(-c2csc(Nc3ccc(S(N)(=O)=O)cc3)n2)c1,-,-,-,-
OCCN1CCN(C(c2ccc(Cl)cc2)c2ccc3cccnc3c2O)CC1 (stereo not drawn),-,74,-,-
COc1cc(OCc2cccc(C(=O)O)c2)ccc1C=C1C(=O)NC(=S)NC1=O,-,85.5,-,-

# Screens from PubChem BioAssay.
